This assay deals with T1, GST-Ap-NF-kB RHD (Exaiptasia pallida (Aiptasia), UniProt A0A913YAJ5 2-422).
T1 sequence: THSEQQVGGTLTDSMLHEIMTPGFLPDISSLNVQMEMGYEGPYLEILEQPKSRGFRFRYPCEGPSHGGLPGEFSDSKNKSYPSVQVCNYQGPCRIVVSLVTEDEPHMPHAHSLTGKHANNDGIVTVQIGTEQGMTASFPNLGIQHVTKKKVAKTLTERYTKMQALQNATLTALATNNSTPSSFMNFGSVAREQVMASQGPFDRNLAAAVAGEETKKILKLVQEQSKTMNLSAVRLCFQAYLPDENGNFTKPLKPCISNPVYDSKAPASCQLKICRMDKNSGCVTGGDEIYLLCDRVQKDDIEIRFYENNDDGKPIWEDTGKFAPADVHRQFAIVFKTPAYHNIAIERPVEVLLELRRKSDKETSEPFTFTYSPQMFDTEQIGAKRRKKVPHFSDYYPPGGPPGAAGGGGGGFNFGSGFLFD
Kind of assay: protein-binding microarray (PBM); PBM: ~300 nM protein, 6 mM HEPES pH 7.8, 80 mM KCl, 0.5 mM EDTA, 0.5 mM EGTA, 6% glycerol, 35 ng/ul poly-dIdC, 1% milk, 1 h, room temperature; Ap Aiptasia and Nv Nematostella (sea anemones) / Co Capsaspora / Aq Amphimedon (sponge) / Dm Drosophila / Hu human; RHD is the Rel homology domain; high values mean tight binding. Particulars: dsDNA, one strand shown.
Sequence “CCGATTAACATCAGGGATTTCCATGATGTTAATCGGGTCTTGATTCGCTTGACGCTGCTG” had a binding signal of 4.13 z-score. As to “CCGATTAACATCAACCACCCCCTTGATGTTAATCGGGTCTTGATTCGCTTGACGCTGCTG”, the binding signal turned out to be 3.52 z-score. For the sequence “CCGATTAACATCACTGTTTTCCCTGATGTTAATCGGGTCTTGATTCGCTTGACGCTGCTG”, the binding signal worked out at 2.63 z-score. Regarding “CCGATTAACATCAGGGAAACCCATGATGTTAATCGGGTCTTGATTCGCTTGACGCTGCTG”, the binding signal worked out at 3.64 z-score. In turn, “CCGATTAACATCAGATATTTCCCTGATGTTAATCGGGTCTTGATTCGCTTGACGCTGCTG” gave a binding signal of 3.25 z-score. Sequence “CCGATTAACATCAGGGCCCCCCCTGATGTTAATCGGGTCTTGATTCGCTTGACGCTGCTG” displayed a binding signal of 6.57 z-score. In the case of “CCGATTAACATCAGGATATTCCCTGATGTTAATCGGGTCTTGATTCGCTTGACGCTGCTG”, the binding signal was found to be 4.67 z-score. Sequence “CCGATTAACATCAGGGATACCCCTGATGTTAATCGGGTCTTGATTCGCTTGACGCTGCTG” came in with a binding signal of 6.66 z-score. The sequence “CCGATTAACATCAATTTTTCCCATGATGTTAATCGGGTCTTGATTCGCTTGACGCTGCTG” registered a binding signal of 2.62 z-score. Take “CCGATTAACATCACAAAACTCCCTGATGTTAATCGGGTCTTGATTCGCTTGACGCTGCTG”: the binding signal is 4.94 z-score. On to “CCGATTAACATCAAACCCCCCCGTGATGTTAATCGGGTCTTGATTCGCTTGACGCTGCTG”, for which the binding signal turned out to be 6.76 z-score. Sequence “CCGATTAACATCAACGCCCCCCCTGATGTTAATCGGGTCTTGATTCGCTTGACGCTGCTG” had a binding signal of 5.09 z-score. The sequence “CCGATTAACATCAGGGGGGGTACTGATGTTAATCGGGTCTTGATTCGCTTGACGCTGCTG” came in with a binding signal of 5.04 z-score.

For “CCGATTAACATCACACCCCCCCCTGATGTTAATCGGGTCTTGATTCGCTTGACGCTGCTG”, the binding signal came to 4.42 z-score.

In the case of “CCGATTAACATCAAATCACCCCCTGATGTTAATCGGGTCTTGATTCGCTTGACGCTGCTG”, the binding signal came to 4.73 z-score.

With “CCGATTAACATCAAGGATTCCCGTGATGTTAATCGGGTCTTGATTCGCTTGACGCTGCTG”, the binding signal came out at 2.73 z-score.

Consider “CCGATTAACATCAGGGGGACAAATGATGTTAATCGGGTCTTGATTCGCTTGACGCTGCTG”, for which the binding signal worked out at 4.37 z-score.

Sequence “CCGATTAACATCACGTCCCCCCCTGATGTTAATCGGGTCTTGATTCGCTTGACGCTGCTG” registered a binding signal of 6.32 z-score. As for “CCGATTAACATCACCCACTTCCCTGATGTTAATCGGGTCTTGATTCGCTTGACGCTGCTG”, the figure is 1.06 z-score. Next, “CCGATTAACATCACGTGTTTCCCTGATGTTAATCGGGTCTTGATTCGCTTGACGCTGCTG”: 2.62 z-score. Take “CCGATTAACATCACCTTGGGAAATGATGTTAATCGGGTCTTGATTCGCTTGACGCTGCTG”: the binding signal amounted to 1.21 z-score. “CCGATTAACATCAGGGGGTGTAATGATGTTAATCGGGTCTTGATTCGCTTGACGCTGCTG” displayed a binding signal of 3.57 z-score. “CCGATTAACATCAGGCGATTCCCTGATGTTAATCGGGTCTTGATTCGCTTGACGCTGCTG” had a binding signal of 1.93 z-score. Next, “CCGATTAACATCACGGGACTCCCTGATGTTAATCGGGTCTTGATTCGCTTGACGCTGCTG”: 5.53 z-score; “CCGATTAACATCAGGGAAAGAAATGATGTTAATCGGGTCTTGATTCGCTTGACGCTGCTG”: 1.61 z-score.

These data come from article PMC5700166.
